Results filed as inconclusive are left out. Calls of active or inactive are those of the source. Rule for the calls, unless noted: active = hit-call score of the fitted dose curve at least 0.9, where 1 is the maximum; inactive = score below 0.9.
Key:
[1] = ACEA_ER_80hr: ACEA Biosciences xCELLigence Real-Time Cell Analysis on Estrogen Receptor Agonism for Proliferation (AID 2282667; active = hit-call score of the fitted dose curve at least 0.9, where 1 is the maximum); conditions: T47D proliferation, impedance (xCELLigence), 80 h
Summary of the method: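 Real-time electrical impedance tracked growth of the human breast line T47D, with the 80 h post-dosing value used. Dosing spanned eight 1:4 steps down from a 100 uM final top concentration, run in duplicate.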

[2] = ATG_CRE_CIS: Attagene CIS-FACTORIAL HepG2 Assay for human cAMP Responsive Element (CRE) binding protein 3 (AID 2282926); conditions: HepG2 CRE cis-reporter, Attagene multiplexed mRNA; actives raise or lower the signal
Summary of the method: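 Human liver HepG2, transient MRTU transfection, 24 h compound exposure. Total RNA → oligo(dT) RT → PCR → 6-FAM primer extension → HpaI cut → CE. Activity called both directions vs DMSO.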

[3] = molecular target: CCAAT/enhancer-binding protein beta (Homo sapiens) (UniProt P17676); assay: ATG_C_EBP_CIS: Attagene CIS-FACTORIAL HepG2 Assay for human CCAAT/Enhancer Binding Protein (C/EBP) beta (AID 2282927); conditions: HepG2 Attagene cis-factorial transcription factor reporter; actives raise or lower the signal
Summary of the method: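 HepG2, transient MRTU transfection, 24 h treatment. RT-PCR plus CE fluorescence; DMSO negative control, bidirectional fit.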

[4] = ATG_CMV_CIS: Attagene CIS-FACTORIAL HepG2 Assay for human CMV (Internal Marker) (AID 2282928); conditions: HepG2 CMV promoter reporter, transcription factor profiling; actives raise or lower the signal;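 note: endpoint acts as a background internal control marker rather than a target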
Summary of the method: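 CMV internal-marker background readout in transiently transfected HepG2 cells bearing cis-regulated reporter units. Reporter mRNA is measured 24 h after dosing by RT-PCR and capillary electrophoresis, with bidirectional fitting against DMSO.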

[5] = ATG_DR4_LXR_CIS: Attagene CIS-FACTORIAL HepG2 Assay for human Liver X Receptor (LXR), DR4 submotif (AID 2282929); conditions: HepG2 Attagene DR4 cis-reporter, mRNA transcription; actives raise or lower the signal
Summary of the method: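 HepG2 cells were transiently transfected with multiple cis-regulated reporter units and dosed for 24 hours. The DR4 reporter mRNA was quantified by RT-PCR, 6-FAM labelling and capillary electrophoresis. Bidirectional fits used DMSO as baseline.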

[6] = molecular target: Aryl hydrocarbon receptor (Homo sapiens) (UniProt P35869); assay: ATG_Ahr_CIS: Attagene CIS-FACTORIAL HepG2 Assay for human Aryl Hydrocarbon Receptor (Ahr) (AID 2282930); conditions: HepG2 AhR cis-factorial reporter transcription; actives raise or lower the signal
Summary of the method: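 Endogenous factor activity is tracked through cis-promoter reporter units transfected into HepG2 cells. Transcript levels at 24 h are read by fluorescent RT-PCR and capillary electrophoresis, with activity in either direction scored relative to DMSO.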

[7] = ATG_AP_1_CIS: Attagene CIS-FACTORIAL HepG2 Assay for human Activator Protein 1 (AP-1) (AID 2282931); conditions: HepG2 Attagene cis-factorial AP-1 reporter mRNA; actives raise or lower the signal
Summary of the method: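 HepG2 cells transiently transfected with cis-element-driven reporter transcription units, dosed for 24 hours. Reporter mRNA measured by RT-PCR, 6-FAM labelling, HpaI digestion and capillary electrophoresis. Bidirectional fitting against DMSO baseline.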

[8] = ATG_AP_2_CIS: Attagene CIS-FACTORIAL HepG2 Assay for human Activator Protein 2 (AP-2) (AID 2282932); conditions: HepG2 AP-2 cis-reporter, Attagene transcription factor profiling; actives raise or lower the signal
Summary of the method: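 Multiplexed mRNA reporter assay in HepG2: cis-regulated units report endogenous factor activity after 24 h treatment. Fluorescence from capillary electrophoresis of RT-PCR products gives the signal, with DMSO as baseline.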

[9] = ATG_BRE_CIS: Attagene CIS-FACTORIAL HepG2 Assay for human Bone Morphogenetic Protein (BMP) Response Element (BRE) (AID 2282933); conditions: HepG2 BMP response element reporter, Attagene transcription factor profiling; actives raise or lower the signal
Summary of the method: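 Fluorescence-labelled reporter cDNA fragments, separated by capillary electrophoresis, gave the signal for this component of a 52-readout multiplex. HepG2 cells were transfected, exposed to chemicals for 24 h, and compared with DMSO using bidirectional fitting.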

[10] = molecular target: Retinoic acid receptor alpha (Homo sapiens) (UniProt P10276); assay: ATG_DR5_RAR_CIS: Attagene CIS-FACTORIAL HepG2 Assay for human Retinoic Acid Receptor Alpha (RARE), DR5 submotif (AID 2282934); conditions: HepG2 Attagene cis-factorial RARE DR5 reporter, mRNA; actives raise or lower the signal;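 for AC50: reporter responds to endogenous RAR alpha beta and gamma in HepG2 not RARA alone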
Summary of the method: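 After 24 h of chemical exposure, transiently transfected HepG2 cells were lysed for total RNA; the DR5-regulated reporter transcript was quantified via RT-PCR and capillary electrophoresis, with activity fitted bidirectionally against DMSO.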

Measured: AC50

Aryl hydrocarbon receptor (Homo sapiens), sequence (P35869 whole entry, looked up): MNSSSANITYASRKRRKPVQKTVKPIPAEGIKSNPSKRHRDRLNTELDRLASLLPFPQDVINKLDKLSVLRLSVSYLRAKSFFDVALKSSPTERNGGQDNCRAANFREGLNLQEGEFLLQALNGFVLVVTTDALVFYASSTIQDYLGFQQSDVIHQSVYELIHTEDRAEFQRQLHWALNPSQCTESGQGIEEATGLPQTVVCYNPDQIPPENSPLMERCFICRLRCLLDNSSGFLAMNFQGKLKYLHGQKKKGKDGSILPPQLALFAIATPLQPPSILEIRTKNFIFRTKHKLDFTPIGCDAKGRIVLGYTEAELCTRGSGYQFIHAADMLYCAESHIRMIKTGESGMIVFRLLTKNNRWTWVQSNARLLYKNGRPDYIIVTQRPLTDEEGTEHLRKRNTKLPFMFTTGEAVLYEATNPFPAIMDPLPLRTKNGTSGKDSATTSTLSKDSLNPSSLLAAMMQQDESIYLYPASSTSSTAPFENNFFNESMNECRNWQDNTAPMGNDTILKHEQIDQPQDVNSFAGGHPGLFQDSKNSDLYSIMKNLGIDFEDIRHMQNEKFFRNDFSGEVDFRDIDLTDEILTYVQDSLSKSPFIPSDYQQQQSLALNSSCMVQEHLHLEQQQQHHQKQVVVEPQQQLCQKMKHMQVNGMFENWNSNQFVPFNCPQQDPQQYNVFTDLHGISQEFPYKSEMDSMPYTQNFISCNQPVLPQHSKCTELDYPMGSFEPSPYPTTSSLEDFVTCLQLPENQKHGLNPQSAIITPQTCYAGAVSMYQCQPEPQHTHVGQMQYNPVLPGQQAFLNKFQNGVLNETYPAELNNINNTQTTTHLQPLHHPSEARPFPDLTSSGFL
CCAAT/enhancer-binding protein beta (Homo sapiens), sequence (P17676 whole entry, looked up): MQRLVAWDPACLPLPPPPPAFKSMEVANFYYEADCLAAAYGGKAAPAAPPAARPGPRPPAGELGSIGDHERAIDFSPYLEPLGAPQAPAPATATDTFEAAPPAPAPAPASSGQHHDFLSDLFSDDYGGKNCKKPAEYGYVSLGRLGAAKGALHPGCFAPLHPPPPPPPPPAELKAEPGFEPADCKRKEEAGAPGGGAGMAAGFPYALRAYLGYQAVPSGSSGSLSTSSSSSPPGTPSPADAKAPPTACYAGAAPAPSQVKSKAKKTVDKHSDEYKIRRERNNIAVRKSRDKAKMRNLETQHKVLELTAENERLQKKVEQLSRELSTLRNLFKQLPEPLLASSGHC
Retinoic acid receptor alpha (Homo sapiens), sequence (P10276 whole entry, looked up): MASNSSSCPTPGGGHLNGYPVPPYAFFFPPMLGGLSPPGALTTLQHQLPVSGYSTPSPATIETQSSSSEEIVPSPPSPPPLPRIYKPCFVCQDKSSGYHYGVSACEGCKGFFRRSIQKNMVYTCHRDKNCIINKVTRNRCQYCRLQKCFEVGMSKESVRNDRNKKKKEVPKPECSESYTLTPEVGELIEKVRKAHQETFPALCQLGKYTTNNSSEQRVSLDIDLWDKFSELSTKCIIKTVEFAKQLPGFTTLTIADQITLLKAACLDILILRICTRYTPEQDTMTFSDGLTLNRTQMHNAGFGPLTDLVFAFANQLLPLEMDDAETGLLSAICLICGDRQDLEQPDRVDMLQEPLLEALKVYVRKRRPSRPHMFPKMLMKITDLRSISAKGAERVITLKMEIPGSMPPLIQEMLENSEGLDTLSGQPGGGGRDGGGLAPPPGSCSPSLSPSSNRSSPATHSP

C=CC(=O)NC(C)(C)C
active: [4] 48.7 µM | [10] 27.2 µM
inactive: all other assays above

CCCCCCCCCCCCc1ccc(O)cc1
active: [1] 350 nM
inactive: all other assays above

COC(=O)c1ccccc1C
not listed: [9]
inactive: all other assays above

CCCCC(CC)COS(=O)(=O)O (configuration not stated)
inactive: all assays above

C=C1C[C@H]2[C@@H]3C=C(C)C4=CC(=O)CC[C@]4(C)[C@H]3CC[C@]2(C)[C@@]1(OC(C)=O)C(C)=O
active: [1] 3.63 nM | [5] 99.7 µM | [7] 63 µM
inactive: all other assays above

CC(=O)OCc1ccccc1
not listed: [9]
inactive: all other assays above

CC(C)=CCl
inactive: all assays above

CCOc1ccc(NC(N)=O)cc1
not listed: [9]
inactive: all other assays above

CC(=O)OC(C)c1ccccc1 (configuration not stated)
inactive: all assays above

O=C(O)CC(C(=O)O)S(=O)(=O)O (configuration not stated)
not listed: [5]
inactive: all other assays above

Cc1cc(=O)[nH]c(=O)[nH]1
not listed: [5]
inactive: all other assays above

Cc1c(C(=O)c2c[nH]n(C)c2=O)ccc(S(C)(=O)=O)c1C1=NOCC1
not listed: [5] | [6]
inactive: all other assays above

Nc1nc(N)nc(-c2ccccc2)n1
not listed: [5] | [8]
inactive: all other assays above

CC=C(C)C=CC=C(C)C
not listed: [5] | [9]
inactive: all other assays above

CC1(C)CCC[C@]2(C)[C@H]3CC(=O)O[C@]3(C)CC[C@@H]12
not listed: [6] | [8]
inactive: all other assays above

Cc1c[nH]c(=O)[nH]c1=O
not listed: [5]
inactive: all other assays above

CCCCNS(=O)(=O)c1ccc(C)cc1
not listed: [5]
inactive: all other assays above

CC(C)[N+](C)(CCOC(=O)C1c2ccccc2Oc2ccccc21)C(C)C
not listed: [5] | [8] | [9]
inactive: all other assays above

Source: PubChem BioAssay (EPA / NIEHS)
